Results taken from the supplement of paper PMC10121225.
Structures can show the parent of a compound that is named as a salt.

These compounds were tested on hN + hpA co-culture (H1 iNGN2 human neurons + human primary astrocytes) (assay: presynaptic density (SYNAPSIN1 puncta per MAP2 neurite area), Z-score vs DMSO controls; higher = more presynaptic puncta (synapse-promoting)). Conditions: 3 µM; 72 h.
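Note: immunostained co-cultures imaged by high-content microscopy, Z-score per plate against mean and SD of 0.1% DMSO wells, compounds added on differentiation day 18, analysed day 21.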

Row | Structure (SMILES) | presynaptic density (Z-score)
1 | NC(=O)c1cnc(NC2CCCCC2N)nc1Nc1cccc(-n2nccn2)c1 (stereo unspecified) | -0.728
2 | O=C(C[S+]([O-])Cc1ccco1)NC/C=C\COc1cc(CN2CCCCC2)ccn1 (stereo unspecified) [Lafutidine] | -0.624
3 | Oc1ncnc2[nH]ncc12 [Allopurinol] | -0.774
4 | O=C(NNc1ccccc1)c1ccncc1 | -0.884
5 | CN(C)CCOc1ccc(/C(=C(/CCCl)c2ccccc2)c2ccccc2)cc1 | -0.866
6 | OCCn1cc(-c2cnc3nnn(Cc4ccc5ncccc5c4)c3n2)cn1 | -0.173
7 | Nc1nc(OCc2cc(Br)cs2)c2[nH]cnc2n1 [Lomeguatrib] | -0.621
8 | CNC(=O)c1ccccc1Nc1nc(Nc2ccc(N3CCOCC3)cc2OC)ncc1Cl | 0.092
9 | O=C(O)/C=C/c1ccc(Cn2ccnc2)cc1 [Ozagrel HCl] | -0.679
10 | NC(=O)c1ccc(-c2nc(-c3ccc4c(c3)OCO4)c(-c3ccccn3)[nH]2)cc1 | 0.232
11 | CC(C)(C)c1cc(NC(=O)Nc2ccc(-c3cn4c(n3)sc3cc(OCCN5CCOCC5)ccc34)cc2)no1 [AC220 (Quizartinib] | 0.214
12 | CC(C)NC[C@@H](C(=O)N1CCN(c2ncnc3c2[C@H](C)C[C@H]3O)CC1)c1ccc(Cl)cc1 | -0.322
13 | CCC(=O)NCC[C@@H]1CCc2ccc3c(c21)CCO3 | -1.53
14 | COc1cc(F)c(C(C)C)cc1-c1ccc(C(F)(F)F)cc1CN1C(=O)O[C@H](c2cc(C(F)(F)F)cc(C(F)(F)F)c2)[C@@H]1C [Anacetrapib (MK-0859)] | -0.588
15 | C#Cc1cccc(Nc2ncnc3cc4c(cc23)OCCOCCOCCO4)c1 [Icotinib] | -0.0135
16 | CC(C)OC(=O)C1=CN(C(=O)c2ccc(F)c(F)c2)CC(C)(C)c2c1[nH]c1ccccc21 | -0.269
17 | CN(C)CCc1c[nH]c2ccc(Cn3cncn3)cc12 | -0.227
18 | O=C1NC(=O)C(c2ccccc2[N+](=O)[O-])=C1Nc1ccc(O)c(Cl)c1 | -0.662
19 | NC(=O)c1ccc(I)c([N+](=O)[O-])c1 | -1.09
20 | CC(C)c1c(C(=O)Nc2ccccc2)c(-c2ccccc2)c(-c2ccc(F)cc2)n1CC[C@@H](O)C[C@@H](O)CC(=O)O | -2.01
21 | Cc1c(C(=O)Nc2ccc(N3C[C@@H](C)O[C@@H](C)C3)nc2)cccc1-c1ccc(OC(F)(F)F)cc1 [LDE225 (NVP-LDE225,Erismodegib)] | 0.612
22 | O=[N+]([O-])c1ccc2c(c1)S(=O)(=O)C=C2 [6-Nitrobenzo[b]thiophene 1,1-dioxide] | 0.915
23 | COc1cc2c(cc1-c1c(C)noc1C)ncc1[nH]c(=O)n([C@H](C)c3ccccn3)c12 [I-BET 151 hydrochloride] | 3.55
24 | C=CCNC1=C2C[C@@H](C)C[C@H](OC)[C@H](O)[C@@H](C)/C=C(\C)[C@H](OC(N)=O)[C@@H](OC)/C=C\C=C(/C)C(=O)NC(=CC1=O)C2=O [17-AAG (Tanespimycin)] | 0.868
25 | CCN1CCCC1CNC(=O)c1cc(S(N)(=O)=O)ccc1OC (single isomer, unassigned; (-)) [(-)-Sulpiride] | -1.09
26 | CN[C@H]1CC[C@@H](c2ccc(Cl)c(Cl)c2)c2ccccc21 | 1.13
